Test results from PubChem BioAssay (Tox21).
A number with no mark means an inactive call. Records with an inconclusive call do not appear. A call without a number means that no potency is given here. Activity calls are given as the source filed them. Unless noted, calls come from the whole dose curve; as a rule, active = well fitted curve in the direction sought with a large enough effect in the repeat runs; inconclusive = weak or mixed curves; inactive = no such curve, though single readings can be large; an effect the other way counts as inactive or inconclusive.

Assays:
[1] = target: Thyrotropin receptor (Homo sapiens) (UniProt P16473); assay: qHTS assay to identify small molecule antagonists of the thyroid stimulating hormone receptor (TSHR) signaling pathway (AID 1259385; calls by dose curve; note: nearly all actives have a fitted effect of over 20% in size)
Summary of the method: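 TSHR-HEK293 cells (800/well) plated 18 h, then compounds with Ro20-1724 and TSH at 1.5 ng/mL final, 30 min at room temperature. cAMP quantified by HTRF (cAMP-d2/anti-cAMP-cryptate, 1 h); 15 concentrations in triplicate.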

[2] = qHTS assay to identify small molecule agonists of the estrogen receptor alpha (ER-alpha) signaling pathway in the presence of an antagonist - cell viability counter screen (AID 1259386);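 note: series mostly up to about 92 µM; cells exposed to compounds for 22 h at 37 °C before the viability read; nearly all actives have a fitted effect of over 30% in size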
Summary of the method: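 The test measures whether compounds kill ER-alpha reporter cells (VM7Luc4E2) under antagonist co-treatment (ICI-182,780, 10.0nM). Fluorescence from CellTiter-Fluor is read after a 22hr exposure.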

[3] = target: Progesterone receptor (Homo sapiens) (UniProt P06401); assay: qHTS assay to identify small molecule agonists of the progesterone receptor (PR) signaling pathway (AID 1346784; calls by dose curve; note: nearly all actives have a fitted effect of over 30% in size)
Summary of the method: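 Agonist mode, quantitative HTS format in a HEK 293T line expressing a UAS-controlled beta-lactamase reporter; 16 hr compound exposure at 37C in 2% charcoal-stripped FBS, then LiveBLAzer B/G FRET fluorescence.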

[4] = target: Progesterone receptor (Homo sapiens) (UniProt P06401); assay: qHTS assay to identify small molecule antagonists of the progesterone receptor (PR) signaling pathway (AID 1346795; active = well fitted inhibition curve with a large enough effect in the signal ratio in the repeat runs, not every such curve was filed as active; the % refers to the signal ratio; note: potency is the fitted concentration of half-maximal effect)
Summary of the method: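 HEK293T PR-UAS-bla reporter cells in charcoal-stripped serum (2%) received compound after a 6 hr settling period, followed by R5020 agonist at 1 nM final; 16 hr incubation preceded the FRET substrate step and fluorescence measurement.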

[5] = qHTS assay to identify small molecule antagonists of the progesterone receptor (PR) signaling pathway - cell viability counter screen (AID 1346798); note: series mostly up to about 92 µM; nearly all actives have a fitted effect of over 50% in size
Summary of the method: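 Same-well multiplex: after 16 hr at 37C with compound and R5020 stimulation, HEK293T cells carrying a UAS-bla reporter received LiveBLAzer substrate (2 hr RT), then CellTiter-Glo (30 min RT) for luminescent viability.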

[6] = qHTS assay to identify small molecule antagonists of the TGF-beta/Smad signaling pathway - cell viability counter screen (AID 1346824); note: nearly all actives have a fitted effect of over 50% in size
Summary of the method: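 SBE-bla HEK 293T cells, incubated overnight, then compound plus 0.25 ng/mL TGF-beta1 (stock added) for 5 hr at 37 C. Viability was read in the same wells by CellTiter-Glo luminescence after 30 min at room temperature.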

[7] = qHTS assay to identify small molecule agonists of the TGF-beta/Smad signaling pathway - cell viability counter screen (AID 1346829); note: top concentration of the series differs between compounds; nearly all actives have a fitted effect of over 45% in size
Summary of the method: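 After overnight seating at 37 C and 5% CO2, reporter cells got compounds for 5 hr and FRET substrate for 2 hr; cell viability then came from CellTiter-Glo luminescence.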

[8] = qHTS assay to identify small molecule agonists of the TGF-beta/Smad signaling pathway (AID 1346859; active = well fitted activation curve with a large enough effect in the signal ratio in the repeat runs, not every such curve was filed as active; the % refers to the signal ratio; note: series mostly up to about 77 µM)
Summary of the method: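 Smad-responsive beta-lactamase reporter cells (HEK 293T) received compounds from DMSO stocks after overnight attachment, were incubated 5 hr, then treated 2 hr with FRET substrate before dual-emission fluorescence measurement (405 nm excitation).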

[9] = target: Thyrotropin-releasing hormone receptor (Homo sapiens) (UniProt P34981); assay: qHTS assay to identify small molecule antagonists of the thyrotropin-releasing hormone receptor (TRHR) signaling pathway (AID 1346877; active = well fitted inhibition curve with a large enough effect in the repeat runs, not every such curve was filed as active; note: series mostly up to about 51 µM)
Summary of the method: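 Overnight-plated (18 h, 37 °C) HEK293 cells expressing TRHR were dye-loaded 2 h, treated with compound, then stimulated with TRH at 1 nM final. Fluorescence intensity was captured every second for 3 min.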

[10] = target: Thyrotropin-releasing hormone receptor (Homo sapiens) (UniProt P34981); assay: qHTS assay to identify small molecule agonists of the thyrotropin-releasing hormone receptor (TRHR) signaling pathway (AID 1346891; calls by dose curve;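 note: HEK293 cells expressing TRHR with calcium dye readout; series mostly up to about 58 µM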)
Summary of the method: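 Agonist-mode calcium mobilisation screen: TRHR-transfected HEK293 cells cultured overnight (18 h), dye-loaded for 2 h at 37 °C, exposed to compounds, and monitored by fluorescence for 3 min.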

[11] = Caspase-3/7 induction in CHO-K1 cells by small molecules, qHTS cell viability counter screen (AID 1346979); note: nearly all actives have a fitted effect of over 35% in size
Summary of the method: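 In the same wells as the caspase read, viability of compound-treated wild-type CHO-K1 cells was assessed using CellTiter-Fluor, added after 16hr at 37C and measured by fluorescence following 1hr further incubation.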

[12] = Caspase-3/7 induction in CHO-K1 cells by small molecules, qHTS assay (AID 1346980); note: nearly all actives have a fitted effect of over 15% in size
Summary of the method: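 Wild-type CHO-K1 cells exposed to compounds for 17hr at 37 C, 5% CO2. Caspase-3/7 activity then measured by Caspase-Glo 3/7 luminescence after 30min at room temperature.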

[13] = Caspase-3/7 induction in HepG2 cells by small molecules, qHTS cell viability counter screen (AID 1346981); note: series mostly up to about 92 µM; nearly all actives have a fitted effect of over 30% in size
Summary of the method: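 Treatment of HepG2 cells with DMSO-delivered compounds ran 16 hr at 37 C following a 5-hr pre-incubation of 2,000 cells/well. CellTiter-Fluor fluorescence, read after 1 hr, served as the viability measure in a qHTS format.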

[14] = qHTS assay to identify small molecule agonists of the progesterone receptor (PR) signaling pathway - cell viability counter screen (AID 1346799; calls by dose curve; note: nearly all actives have a fitted effect of over 45% in size)
Summary of the method: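 Counter screen for cytotoxicity: compound-treated PR-UAS-bla HEK293T cells (16 hr, 37C, 5% CO2) were assayed with CellTiter-Glo, luminescence measured after 30 min at room temperature.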

[15] = Human pregnane X receptor (PXR) small molecule agonists, qHTS cell viability counter screen (AID 1346977); note: nearly all actives have a fitted effect of over 50% in size
Summary of the method: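 Measures live-cell protease fluorescence (CellTiter-Fluor) in PXR-Luc HepG2 cells treated 24hr with compounds at 37C. Cells had 5hr to attach before pin transfer of DMSO solutions.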

[16] = target: Nuclear receptor subfamily 1 group I member 2 (Homo sapiens) (UniProt O75469); assay: Human pregnane X receptor (PXR) small molecule agonists, qHTS assay (AID 1346982); note: nearly all actives have a fitted effect of over 35% in size; note: potency is the fitted concentration of half-maximal effect
Summary of the method: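 Stable HepG2 line reporting PXR-mediated CYP3A4 expression via luciferase. Treatment: 24 hr with compounds in DMSO at 37 C. Detection: ONE-Glo luminescence.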

[17] = Caspase-3/7 induction in HepG2 cells by small molecules, qHTS assay (AID 1346978); note: nearly all actives have a fitted effect of over 15% in size
Summary of the method: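 Wild-type HepG2 cells, 2,000/well, settled 5 hr at 37 C and 5% CO2, then compound-treated for 17 hr; caspase-3/7 activity read by luminescent Caspase-Glo 3/7 after 30 min at room temperature.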

[18] = target: Nuclear receptor subfamily 1 group I member 2 (Rattus norvegicus) (UniProt Q9R1A7); assay: Rat pregnane X receptor (rPXR) activation by small molecules, qHTS assay (AID 1346983); settings: rPXR luciferase reporter cells, One-Glo luminescence, 24 h; max activation: active compounds read high; note: nearly all actives have a fitted effect of over 20% in size
Summary of the method: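 Cell-based rPXR activation assay: rPXR cells, 2,000 per well, rested 5hr at 37 C, then exposed to compounds in DMSO for 24 hr at 37 C. Luciferase activity read by One-Glo luminescence after 30 min at room temperature.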

[19] = target: Nuclear receptor subfamily 1 group I member 2 (Homo sapiens) (UniProt O75469); assay: CYP3A4 induction through human pregnane X receptor (PXR) by small molecules, qHTS assay (AID 1346984); note: nearly all actives have a fitted effect of over 40% in size
Summary of the method: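 After 24 h at 37C with compound, DPX-2 cells (HepG2, co-transfected PXR response element and CYP3A4 promoter-luciferase) got 3uM final P450-Glo Luciferin-IPA for 3 h; One-Glo luminescence followed.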

[20] = target: Nuclear receptor subfamily 1 group I member 2 (Homo sapiens) (UniProt O75469); assay: Human pregnane X receptor (PXR) activation by small molecules, qHTS assay (AID 1346985); note: nearly all actives have a fitted effect of over 40% in size
Summary of the method: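 DPX-2 cells (HepG2 co-transfected with a PXR response element and a CYP3A4-promoter luciferase construct) were seeded at 2,000 per well, rested 5 hr at 37C, then exposed to DMSO-dissolved compounds for 24 hr. Activation was read as luciferase luminescence.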

Thyrotropin receptor (Homo sapiens), sequence (P16473 whole entry, looked up): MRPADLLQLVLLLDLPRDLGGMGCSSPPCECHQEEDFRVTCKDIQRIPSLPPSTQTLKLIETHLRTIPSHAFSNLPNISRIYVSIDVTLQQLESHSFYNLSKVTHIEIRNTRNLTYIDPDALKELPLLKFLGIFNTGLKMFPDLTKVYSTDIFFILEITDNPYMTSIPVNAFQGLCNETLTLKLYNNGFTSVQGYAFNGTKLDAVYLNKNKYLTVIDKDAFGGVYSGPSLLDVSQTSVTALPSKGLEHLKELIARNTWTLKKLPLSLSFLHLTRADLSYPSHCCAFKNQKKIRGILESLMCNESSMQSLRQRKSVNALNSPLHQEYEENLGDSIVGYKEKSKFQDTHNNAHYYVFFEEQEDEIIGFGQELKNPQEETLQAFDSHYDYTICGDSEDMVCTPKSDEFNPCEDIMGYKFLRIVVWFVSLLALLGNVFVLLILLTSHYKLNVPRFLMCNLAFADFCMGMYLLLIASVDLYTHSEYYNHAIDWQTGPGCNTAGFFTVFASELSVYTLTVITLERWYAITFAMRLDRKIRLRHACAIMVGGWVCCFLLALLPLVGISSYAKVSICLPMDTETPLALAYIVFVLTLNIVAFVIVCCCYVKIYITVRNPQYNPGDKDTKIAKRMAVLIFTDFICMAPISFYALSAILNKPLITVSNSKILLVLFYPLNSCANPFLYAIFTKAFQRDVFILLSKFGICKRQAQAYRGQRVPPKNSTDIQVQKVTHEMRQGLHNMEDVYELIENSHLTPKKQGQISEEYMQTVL
Thyrotropin-releasing hormone receptor (Homo sapiens), sequence (P34981 whole entry, looked up): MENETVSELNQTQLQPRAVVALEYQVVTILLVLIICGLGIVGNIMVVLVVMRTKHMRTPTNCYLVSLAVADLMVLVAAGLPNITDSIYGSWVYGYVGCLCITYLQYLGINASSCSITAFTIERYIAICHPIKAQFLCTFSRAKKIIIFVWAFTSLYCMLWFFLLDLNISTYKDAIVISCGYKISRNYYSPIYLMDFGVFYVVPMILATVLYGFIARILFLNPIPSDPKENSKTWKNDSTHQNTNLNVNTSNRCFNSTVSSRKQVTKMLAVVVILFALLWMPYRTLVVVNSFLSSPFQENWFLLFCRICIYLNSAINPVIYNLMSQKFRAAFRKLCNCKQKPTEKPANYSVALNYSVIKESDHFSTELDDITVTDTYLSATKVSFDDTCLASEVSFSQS
Nuclear receptor subfamily 1 group I member 2 (Homo sapiens), sequence (O75469 whole entry, looked up): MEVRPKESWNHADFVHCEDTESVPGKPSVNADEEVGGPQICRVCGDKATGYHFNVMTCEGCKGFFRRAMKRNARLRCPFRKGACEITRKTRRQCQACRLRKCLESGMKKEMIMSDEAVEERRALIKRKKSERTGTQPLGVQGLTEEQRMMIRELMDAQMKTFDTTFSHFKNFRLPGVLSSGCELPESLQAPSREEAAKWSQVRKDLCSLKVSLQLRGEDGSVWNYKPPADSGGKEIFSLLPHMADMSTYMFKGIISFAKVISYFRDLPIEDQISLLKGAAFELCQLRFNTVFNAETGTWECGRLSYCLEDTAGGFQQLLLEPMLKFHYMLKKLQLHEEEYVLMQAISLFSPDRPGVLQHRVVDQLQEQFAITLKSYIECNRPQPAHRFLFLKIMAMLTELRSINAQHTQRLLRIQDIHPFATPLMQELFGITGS
Progesterone receptor (Homo sapiens), sequence (P06401 whole entry, looked up): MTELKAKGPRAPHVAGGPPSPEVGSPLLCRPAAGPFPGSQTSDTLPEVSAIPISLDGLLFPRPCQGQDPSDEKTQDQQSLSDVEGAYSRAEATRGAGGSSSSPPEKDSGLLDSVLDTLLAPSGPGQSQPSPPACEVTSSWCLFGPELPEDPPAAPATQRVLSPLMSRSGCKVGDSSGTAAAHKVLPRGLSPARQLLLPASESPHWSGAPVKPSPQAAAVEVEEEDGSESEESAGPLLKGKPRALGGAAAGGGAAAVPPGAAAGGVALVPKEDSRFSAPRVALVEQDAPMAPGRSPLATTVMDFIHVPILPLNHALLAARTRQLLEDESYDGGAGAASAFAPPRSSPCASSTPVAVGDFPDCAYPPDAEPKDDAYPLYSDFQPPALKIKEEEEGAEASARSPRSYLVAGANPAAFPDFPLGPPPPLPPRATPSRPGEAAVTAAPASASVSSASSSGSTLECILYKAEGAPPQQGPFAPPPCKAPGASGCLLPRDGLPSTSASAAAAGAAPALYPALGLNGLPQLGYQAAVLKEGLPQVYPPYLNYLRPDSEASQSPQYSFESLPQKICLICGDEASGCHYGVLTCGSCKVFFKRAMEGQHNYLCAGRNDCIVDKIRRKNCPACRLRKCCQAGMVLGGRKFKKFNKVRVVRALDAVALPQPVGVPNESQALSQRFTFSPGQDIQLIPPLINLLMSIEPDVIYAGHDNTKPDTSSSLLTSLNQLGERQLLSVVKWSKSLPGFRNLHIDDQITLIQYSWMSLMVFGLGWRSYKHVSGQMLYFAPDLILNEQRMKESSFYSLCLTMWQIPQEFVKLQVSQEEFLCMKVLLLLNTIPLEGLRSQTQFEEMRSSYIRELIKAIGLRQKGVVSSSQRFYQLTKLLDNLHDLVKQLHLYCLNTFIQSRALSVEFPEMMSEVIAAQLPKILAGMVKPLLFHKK
Nuclear receptor subfamily 1 group I member 2 (Rattus norvegicus), sequence (Q9R1A7 whole entry, looked up): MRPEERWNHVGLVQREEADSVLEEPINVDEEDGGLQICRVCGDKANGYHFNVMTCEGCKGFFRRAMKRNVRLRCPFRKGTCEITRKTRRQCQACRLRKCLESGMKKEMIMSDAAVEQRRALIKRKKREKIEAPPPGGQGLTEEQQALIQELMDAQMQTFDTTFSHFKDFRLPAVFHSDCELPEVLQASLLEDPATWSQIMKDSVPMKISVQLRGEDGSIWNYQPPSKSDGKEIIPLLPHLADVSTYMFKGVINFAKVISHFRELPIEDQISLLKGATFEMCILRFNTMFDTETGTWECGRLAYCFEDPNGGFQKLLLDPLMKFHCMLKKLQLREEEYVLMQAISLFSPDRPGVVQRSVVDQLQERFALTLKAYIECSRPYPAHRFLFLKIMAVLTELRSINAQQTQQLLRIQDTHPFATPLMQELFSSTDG

With `CNCCC(Oc1ccccc1OC)c1ccccc1` (stereo not given) the Potency [1] was “inactive”, the Potency [2] was “inactive” and the Potency [3] was “inactive”. For the same compound, the Potency [4] was “inactive”, the Potency [5] was “inactive” and the outcome [6] was “inactive”. The outcome [7] was “inactive”, the outcome [8] was “inactive” and the outcome [9] was “inactive”. For the same compound, the Potency [10] was “inactive”, the Potency [11] was “inactive” and the outcome [12] was “inactive”. For the same compound, the Potency [13] was “inactive”.

In the case of `CCOC(=O)NCCC[Si](OCC)(OCC)OCC`, the Potency [1] is reported as “inactive”, the Potency [2] is reported as “inactive” and the Potency [3] is reported as “inactive”. For the same compound, the Potency [4] was “inactive”, the Potency [14] was “inactive” and the outcome [6] was “inactive”. The outcome [7] was “inactive”, the outcome [8] was “inactive” and the outcome [9] was “inactive”. For the same compound, the Potency [10] was “inactive”, the Potency [15] was “inactive” and the Potency [11] was “inactive”. For the same compound, the outcome [12] was “inactive”, the Potency [13] was “inactive” and the Potency [16] was “inactive”.

In the case of `FC(F)(F)C(Cl)(Cl)Cl`, the Potency [1] is reported as “inactive”, the Potency [2] is reported as “inactive” and the Potency [3] is reported as “inactive”. For the same compound, the Potency [4] was “inactive”, the Potency [14] was “inactive” and the outcome [6] was “inactive”. The outcome [7] was “inactive”, the outcome [8] was “inactive” and the outcome [9] was “inactive”. For the same compound, the Potency [10] was “inactive”, the Potency [15] was “inactive” and the Potency [17] was “inactive”. For the same compound, the Potency [11] was “inactive”, the outcome [12] was “inactive” and the Potency [13] was “inactive”. For the same compound, the Potency [16] was “inactive”.

With `CCCNC(C)(C)COC(=O)c1ccccc1` the Potency [1] was “inactive”, the Potency [2] was “inactive” and the Potency [3] was “inactive”. The Potency [4] was “inactive”, the Potency [5] was “inactive” and the Potency [14] was “inactive”. For the same compound, the outcome [6] was “inactive”, the outcome [7] was “inactive” and the outcome [9] was “inactive”. For the same compound, the Potency [10] was “inactive”, the Potency [15] was “inactive” and the Potency [17] was “inactive”. The Potency [11] was “inactive”, the outcome [12] was “inactive” and the Potency [13] was “inactive”.

For `CC(C)OC(C)C`, the Potency [1] was “inactive”, the Potency [2] was “inactive” and the Potency [3] was “inactive”. The Potency [4] was “inactive”, the Potency [5] was “inactive” and the Potency [14] was “inactive”. The outcome [6] was “inactive”, the outcome [7] was “inactive” and the outcome [8] was “inactive”. For the same compound, the Potency [11] was “inactive”, the outcome [12] was “inactive” and the Potency [13] was “inactive”. For the same compound, the Potency [16] was “inactive”.

With `C1CCOC1` the Potency [1] was “inactive”, the Potency [2] was “inactive” and the Potency [3] was “inactive”. The Potency [4] was “inactive”, the Potency [5] was “inactive” and the Potency [14] was “inactive”. For the same compound, the outcome [6] was “inactive”, the outcome [7] was “inactive” and the Potency [10] was “inactive”. For the same compound, the Potency [15] was “inactive”, the Potency [17] was “inactive” and the Potency [11] was “inactive”. The outcome [12] was “inactive” and the Potency [13] was “inactive”.

For `C[C@@H](N)C(=O)O`, the Potency [1] was “inactive”, the Potency [2] was “inactive” and the Potency [3] was “inactive”. For the same compound, the Potency [4] was “inactive”, the Potency [5] was “inactive” and the Potency [14] was “inactive”. For the same compound, the outcome [6] was “inactive”, the outcome [7] was “inactive” and the outcome [8] was “inactive”. The Potency [15] was “inactive”, the Potency [11] was “inactive” and the outcome [12] was “inactive”. The Potency [13] was “inactive”, the Potency [16] was “inactive” and the max activation [18] was -2.77%. The Potency [19] was “inactive” and the Potency [20] was “inactive”.

For `CCOc1ccc2nc(N)sc2c1`, the Potency [1] was “inactive”, the Potency [2] was “inactive” and the Potency [3] was “inactive”. For the same compound, the Potency [4] was 60.6 µM (active), the Potency [14] was “inactive” and the outcome [6] was “inactive”. The outcome [7] was “inactive”, the outcome [8] was “inactive” and the outcome [9] was “inactive”. For the same compound, the Potency [10] was “inactive”, the Potency [17] was “inactive” and the Potency [11] was “inactive”. The outcome [12] was “inactive”, the Potency [13] was “inactive” and the Potency [16] was 17.1 µM (active).

In the case of `Cc1ccsc1C(=CCCN1CCC[C@@H](C(=O)O)C1)c1sccc1C`, the Potency [1] is reported as “inactive”, the Potency [2] is reported as “inactive” and the Potency [3] is reported as “inactive”. The Potency [4] was “inactive”, the Potency [5] was “inactive” and the Potency [14] was “inactive”. The outcome [6] was “inactive”, the outcome [7] was “inactive” and the outcome [8] was “inactive”. The Potency [15] was “inactive”, the Potency [17] was “inactive” and the outcome [12] was “inactive”. The Potency [13] was “inactive”, the Potency [16] was “inactive” and the max activation [18] was 2.87%. The Potency [19] was “inactive” and the Potency [20] was “inactive”.
